For 40 compounds, growth results are on record in PubChem BioAssay (NCI).

This is part of a sample that, as a whole, favours compounds with a hit. Of some 83,000 tested, about 20% had one in any assay.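 96-well plates, one dose, 48 hours. Percent growth reported; active if below 10.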 Activity calls are given as the source filed them.

The subject of the test is OVCAR-3 ovarian. Kind of test: NCI-60 one-dose screen, 48 h (100 = growth as untreated, 0 = no growth, -100 = all killed). To be noted: 10 µM unless noted. The protocol:
Growth inhibition of the OVCAR-3 human tumor cell line is measured as a screen for anti-cancer activity. Cells are grown in 96 well plates and exposed to the test compound for 48 hours. Compounds are tested at a single concentration, which is 10^-5 M for most compounds. The reported endpoint is percent growth (GI% or GIPRCNT), where numbers from 0 - 100% represent growth inhibition, and numbers from -100% - 0 represent cell death. For example, a value of 40 represents 60% growth inhibition. A value of 0 means no net growth occurred over the course of the experiment. A value of -40 indicates 40% of cells at the beginning of the experiment died by the end of the experiment. A value of -100 means all cells are dead at the end of the experiment.
NCI-60 Human Tumor Cell Lines Screen was performed using the standard one-dose NCI protocol, which is described in more detail at https://dtp.cancer.gov/discovery_development/nci-60/default.htm.
Compounds with GIPRCNT values below 10 were considered active. Activity score was based on GIPRCNT using the following formula: […]
Score is 0 for GIPRCNT values of 100 or above, 50 for GIPRCNT values of 0, and 100 for GIPRCNT values of -100.
`COc1cc(-c2nn(C(C)(C)C)cc2-c2ccnc(NCCCNS(=O)(=O)c3cccc(F)c3)n2)ccc1Cl`: the growth is 85% (inactive). As for `CCCn1cnc2c(c1=N)C(c1ccc(OC)cc1)c1sc3c(C)cccc3c1O2` (stereo not given), the figure is 7.94% (active); as for `Cc1cc2nc(C(Cl)Cl)nc(-c3cccs3)n2n1`, -30.9% (active); as for `COC(=O)c1ccc(NC2=C/C(=N/S(=O)(=O)c3ccc(C(=O)O)cc3)c3ccccc3C2=O)cc1`, -28.6% (active). Next, `O=C(Nc1nc2ccc([N+](=O)[O-])cc2s1)Nc1ccccc1Cl`: 16.8% (inactive); `O=C(/C=C/c1ccc(F)cc1)c1ccc(O)cc1`: 83.6% (inactive). Next, `COc1ccc2c(c1)Oc1nc(N)c(C#N)c(N)c1C2Sc1ccc(C)cc1` (stereo not given): -77.1% (active); `N#Cc1cnc2ccc(-c3cnc4[nH]ncc4c3)cc2c1N1CCc2cc(F)c(Cl)cc21`: -5.18% (active). As to `COc1ccc(NCc2cn(-c3ccc(C(=O)O)cc3)nc2-c2cc(C(F)(F)F)cc(C(F)(F)F)c2)cc1`, the growth is 101% (inactive). As for `NC(N)=Nc1ccc(Oc2cccc(Nc3ccc(Cl)c(C(F)(F)F)c3)c2)cn1`, the figure is -93.8% (active); as for `O=C(Nc1nc2ccc([N+](=O)[O-])cc2s1)Nc1ccccc1Br`, 25.9% (inactive). As to `C=C(C)[C@@H]1CC[C@]2(COP(=O)(OCC)OCC)CC[C@]3(C)[C@H](CC[C@@H]4[C@@]5(C)CCCNC(C)(C)[C@@H]5CC[C@]43C)[C@@H]12`, the growth is 54% (inactive).

Turning to `CCCn1cnc2c(c1=N)C(c1ccc(Cl)cc1)c1sc3c(CC)cccc3c1O2` (stereo not given), the growth was 6.2% (active). Next, `FC(F)(F)c1cc(Nc2cccc(Oc3ccc(NC4=NCCN4)nc3)c2)ccc1Cl`: -40.3% (active); `O=C(Nc1ccc2c(ccn2Cc2ccccn2)c1)c1ccnnc1`: 106% (inactive); `NS(=O)(=O)c1ccc(Nc2nc(N/N=C/c3ccc(Cl)cc3)nc(Nc3ccccc3)n2)cc1`: 70.4% (inactive).

In the case of `O=S(=O)(NCCCNc1nccc(-c2[nH]c(-c3ccccc3)nc2-c2ccc(Cl)c(O)c2)n1)c1ccc(Br)cc1`, the growth is 24.1% (inactive). Next, `NC(N)=Nc1ccc(Oc2cccc(NC(N)=Nc3ccc(Br)c(C(F)(F)F)c3)c2)cc1`: 23.5% (inactive); `NS(=O)(=O)c1ccc(Nc2nc(SCc3ccccc3)nc3ccccc23)cc1`: 84.7% (inactive). Consider `NS(=O)(=O)c1ccc(Nc2nc(N/N=C/CCc3ccccc3)nc(Nc3ccccc3)n2)cc1`, for which the growth was 117% (inactive).

For the compound `CC(=O)N1C(=S)NC(=O)C1CC(C)C` (stereo not given), the growth is 118% (inactive). For the compound `Cc1cc(S(=O)(=O)N(C)C)cc(NCC(=O)NC(=O)NCC(C)C)c1C`, the growth is 112% (inactive).

`CC(=O)O[C@@H]1C(=O)N(c2cnccn2)[C@H]1c1ccccc1[N+](=O)[O-]`: the growth is 2.08% (active). Next, `COc1c(N2CC3CCCNC3C2)c(F)cc2c(=O)c(C(=O)N/N=C/c3ccc(F)cc3)cn(C3CC3)c12` (stereo not given): 92.9% (inactive). Next, `O=C1C(c2ccccc2)=C(N2CCc3ccccc32)OC1(Cl)Cl`: 3.88% (active). As for `Cc1noc(C)c1CSc1nc2ccccc2n1-c1ccccc1`, the figure is 114% (inactive); as for `Cn1ccnc1C(=O)/C=C/c1ccc(CNC(=O)c2ccc(Cl)cc2)cc1`, 17% (inactive). On to `NC(N)=Nc1ccc(Oc2cccc(NC(N)=Nc3ccc(Cl)c(C(F)(F)F)c3)c2)cn1`, for which the growth is 3.55% (active). As for `Fc1ccc(-c2cc3nc(C(Cl)Cl)nc(-c4ccco4)n3n2)cc1`, the figure is -46.9% (active); as for `O=C1Nc2ccccc2/C1=C/c1ccc(COCC2CO2)n1-c1ccc(O)cc1` (stereo not given), 111% (inactive).

Turning to `N#Cc1cccc(/C(N)=N/C(N)=N/c2nc3ccccc3s2)c1`, the growth is 20.6% (inactive).

For `C/C(=N\O)[C@H]1C[C@]23CC[C@]4(C)[C@H](CC[C@@H]5[C@@]6(C)CC/C(=N/O)C(C)(C)[C@@H]6CC[C@]54C)[C@H]2[C@H](C)C1(C)OC3`, the growth is 113% (inactive). `COc1ccc([C@H]2c3[nH]c4ccccc4c3C[C@H]3C(=O)N(C4CCN(Cc5c(Cl)cccc5Cl)CC4)CC(=O)N23)c(OC)c1`: the growth is 103% (inactive). Next, `CC1(C)CC[C@]2(C(=O)N3CCOCC3)CC[C@]3(C)C(=CC[C@@H]4[C@@]5(C)C/C(=C/c6ccco6)C(=O)C(C)(C)[C@@H]5CC[C@]43C)[C@@H]2C1`: 86.9% (inactive); `CNC1CCc2c(sc(NC(=O)c3ccc(C(C)(C)C)cc3)c2C(N)=O)C1` (stereo not given): 61.3% (inactive); `CC(=O)C1=C(C)NC(NN)=NC1c1cccc(Cl)c1` (stereo not given): 123% (inactive).

Consider `CCn1c(SCC(=O)Nc2cccc(C(=O)/C=C/c3ccc(C)cc3)c2)nc2ccccc2c1=O`, for which the growth is 43.9% (inactive). As to `Cc1ccc(C2=NN(C)C(=O)C3(CCCC3)C2)cc1`, the growth was 110% (inactive).

As to `NS(=O)(=O)c1ccc(-n2cc(CN3CCCCC3)nn2)cc1`, the growth was 113% (inactive).

For the compound `COc1ccccc1N1CCN(C2=CC(=O)C(C)=C(C)C2=O)CC1`, the growth is 110% (inactive).
